# Screening results as filed in PubChem BioAssay.
# Mito fusion yeast – inhibitors of mitochondrial division or activators of mitochondrial fusion; Potency, µM (top dose mostly 46.1 µM), for the others: at the highest dose growth rescue (activation), usual class: activators; 320,000 compounds, 0.23% hits; S. cerevisiae fusion-defective mutant growth rescue, CellTiterGlo 48 h; also: % of control where 0% means no effect; nearly all actives have a fitted effect of over 45% in size
#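 S. cerevisiae fusion-defective temperature-sensitive mutants (e.g. fzo1-1, mgm1-5) grown 48 h at 37C in YPEG (ethanol/glycerol non-fermentable) medium with 23 nl compound per well; growth rescue read as CellTiterGlo luminescence.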
# GLP1R cytotox – cytotoxic in the GLP-1 receptor inverse agonist counter-screen | Potency, µM (series often up to 38.3 µM), for inactives: at the highest dose activity change, negative = inhibition, actives largely listed as inhibitors | AID 624418 | HEK293 cAMP-luciferase reporter cells, luminescence, 24 h | 410,000 compounds, 0.13% hits;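 also: loss of luciferase light is scored as toxicity; % is scaled to controls: 0 for no effect and ±100 for the full control effect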
#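 Seeding density was 200 cells/uL; after overnight-length (12 h) culture, 23 nL compounds went on for 24 h at 37 °C. Readout used a luciferase detection reagent, luminescence taken after 12 min at room temperature.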
# GLP-1R agonist – activates the human GLP-1 receptor. P43220. HEK293 GLP-1R CRE-luciferase, luminescence, 4-6 h; cells express a hypersensitive GLP-1R form. Potency, µM (series often up to 45.6 µM), without a hit: at the highest dose activation, usual class: activators. 380,000 compounds, 0.007% hits. AID 624172; also: % of control where 0% means no effect
# Target sequence (P43220 whole entry, looked up): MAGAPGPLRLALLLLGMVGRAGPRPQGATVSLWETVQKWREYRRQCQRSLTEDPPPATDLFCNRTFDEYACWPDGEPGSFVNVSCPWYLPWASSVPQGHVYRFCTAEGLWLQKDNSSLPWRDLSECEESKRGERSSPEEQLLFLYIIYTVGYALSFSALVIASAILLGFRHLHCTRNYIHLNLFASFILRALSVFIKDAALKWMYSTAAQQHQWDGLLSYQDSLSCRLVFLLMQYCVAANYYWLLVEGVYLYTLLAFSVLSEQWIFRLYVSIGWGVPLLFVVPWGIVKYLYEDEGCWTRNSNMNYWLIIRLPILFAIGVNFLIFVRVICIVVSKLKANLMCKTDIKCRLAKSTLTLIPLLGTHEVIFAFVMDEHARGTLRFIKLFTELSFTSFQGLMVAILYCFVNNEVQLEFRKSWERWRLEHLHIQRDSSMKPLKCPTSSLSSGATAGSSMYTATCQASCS
# BRCA1 expr up – activators of BRCA1 expression; MCF7-BRCA1-FFLuc reporter, luminescence, 48 h; response scale: scaled: vehicle 0%, 10 µM genistein 100%; Potency, µM (series often up to 46.1 µM), without a hit: top-dose activation, most hits filed as activators; 380,000 compounds, 1.1% hits; also: nearly all actives have a fitted effect of over 80% in size
#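 Reporter cells (MCF7, BRCA1 promoter-firefly luciferase) received library compounds across a concentration series for 48 h. End-point luminescence was measured and concentration-effect curves derived after normalization.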
# GLP1R inv ag – GLP-1 receptor (human) inverse agonism | P43220 | HEK293 GLP-1R CRE-luciferase, luminescence, 24 h; GLP-1R form is constitutively active | Potency, µM (highest dose often 38.3 µM), for inactives: top-dose activity change, negative = inhibition, hits mostly inhibitors | 410,000 compounds, 1.6% hits; also: % is scaled to controls: 0 for no effect and ±100 for the full control effect; nearly all actives have a fitted effect of over 55% in size
#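 Inverse agonism was detected as reduced cAMP-driven luciferase luminescence after 24 h compound treatment. The cells were HEK293 clones expressing constitutively active human GLP-1R with the reporter. Reporter-only and GPR119 cell lines served as counterscreen controls.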
# An asterisk follows results filed as active; u = inconclusive; x = not tested or not shown; ! = not active in a repeat; [ ] = remark or other dose. Only some compounds are listed: those with a hit (about 2.8% of all), similar ones and a draw of the others. Calls follow the shape of the dose curve; as a rule, active = well fitted curve in the direction sought with a large enough effect; inconclusive = small, poorly fitted or top-dose-only effect, or another doubt; inactive = no such curve, though single readings can be large; an effect the other way counts as inactive or inconclusive. Potency is read from the fitted curve at half-maximal effect.
SMILES,Mito fusion yeast,GLP1R cytotox,GLP-1R agonist,BRCA1 expr up,GLP1R inv ag
COc1cccc(/C=C2\SC(N3CCC(C)CC3)=NC2=O)c1OC,9.4%,-4.2%,1.3%,45.8%,5.5%
CNC(=O)c1cc(C(=O)c2ccc(Cl)cc2)c[nH]1,-4.4%,-4.6%,30.2%,19.4%,39.7%
CC1(CC(=O)N/N=C/c2ccc(-c3cccc(C(F)(F)F)c3)o2)OCCO1,-8.0%,-4.6%[1.53 µM],13.8%,-3.6%,11.0%
OC(COC(c1ccc(F)cc1)c1ccc(F)cc1)CN1CCc2ccccc2C1 (configuration not stated),-7.7%,-7.9%,-1.2%,-69.6%,u
N/C(=N\OC(=O)c1ccccc1F)c1ccc([N+](=O)[O-])cc1,5.0%,-10.0%,-0.4%,2.82µM*,5.5%
O=C(O)c1ccc2nc(-c3cc4cccc(O)c4oc3=O)[nH]c2c1,-21.0%,5.5%,x,x,u
Cc1cc([N+](=O)[O-])cc2ncccc12,-0.6%,1.9%,9.6%,-3.5%,0.0%
CC(=O)c1ccc(OCCCC(=O)NC2CCC(C)CC2)cc1 (configuration not stated),-0.4%,-4.3%,13.8%,-15.0%,9.9%
CC1(Cc2ccc(C(F)(F)F)o2)C(=O)Nc2ccc(-c3cccc(C(F)(F)F)c3)cc21 (configuration not stated),x,u,-7.8%,-72.4%,10µM*
CCCCN(C)C(=O)c1cc2cc3cc(OC)ccc3nc2o1,18.7%,0.9%,14.8%,6.31µM*,u
O=C(Nc1ccc2c(c1)CCC2)c1cccc(OC(F)F)c1,x,-4.8%,17.8%,2.82µM*,u
Cc1ccc(C)c(OCCC(=O)N2CCN(S(=O)(=O)c3cc(C)ccc3C)CC2)c1,22.9%,-9.9%,10.8%,-31.9%,11.2µM*
CCCCCn1cnc2sc(-c3ccccc3)cc2c1=O,5.5%,-3.2%,-4.8%,5.01µM*,u
O=C(CN1CCN(Cc2ccc3c(c2)OCO3)CC1)Nc1cc(S(=O)(=O)N2CCCC2)ccc1Cl,-0.9%,4.2%,5.2%,-63.6%,-4.5%
CN(c1ccc(C(=O)COC(=O)C2CC2)cc1)S(C)(=O)=O,x,-4.4%,2.4%,23.4%,11.2%
CCCc1c(C)[nH]c2nc3ccccc3n2c1=O,-29.8%,-4.4%,10.3%,25.3%,66.2%
CCN(CC)CCN(C(=O)c1ccc([N+](=O)[O-])cc1)c1nc2ccc(OC)cc2s1,1.6%,16.1%,-0.3%,1.2%,5.6%
O=C(Nc1nnc(-c2ccc(Cl)cc2)o1)C1CCCCC1,0.4%,8.0%,2.8%,-7.2%,10.4%
O=c1[nH]c(N/N=C\c2ccc3c(c2)OCO3)nc2ccccc12,-6.1%,-9.9%,15.2%,u,u
Cc1ccc(S(=O)(=O)Nc2ccccc2C(=O)Nc2nc(-c3ccc(F)cc3)cs2)cc1,-30.9%,u,-18.1%,-76.4%,3.16µM*
CS(=O)(=O)Nc1cc2occ(NC=O)c(=O)c2cc1Oc1ccccc1,x,x,-4.7%,x,x
COC(=O)c1c(NC(=O)Cc2cccs2)sc2c1CCC(C)C2 (configuration not stated),-0.4%,-3.8%,2.4%,59.5%,18.9%
CC(=O)c1ccc(NS(=O)(=O)c2ccc3[nH]c4c(c3c2)CCCCCC4)cc1,x,-15.8%,x,x,-16.4%
COc1ccc(-n2ccnc2SCC(=O)NCc2ccccc2)c(OC)c1,1.5%,-2.3%[7.66 µM],-0.8%,-5.5%,-5.6%[7.66 µM]
Cc1ccc(NC(=O)c2cc(S(=O)(=O)NCCc3ccc(Cl)cc3)ccc2F)cc1,x,-14.2%,x,x,11.2µM*
SMILES,Mito fusion yeast,GLP1R cytotox,GLP-1R agonist,BRCA1 expr up,GLP1R inv ag
O=C(c1ccc(Cl)cc1)c1c[nH]c(C(=O)NNc2ccccc2)c1,9.4%,u,1.7%,-29.1%,2µM*
c1ccc(C2CNCCc3ccccc32)cc1 (configuration not stated),-13.9%,4.6%,12.1%,-6.3%,u
COc1ccc(N(CC(=O)NCc2ccccc2)S(=O)(=O)c2c(C)noc2C)cc1,-0.8%,8.9%,16.7%,3.5%,0.7%
Cc1cc([N+](=O)[O-])ccc1NC(=S)NC(=O)C(c1ccccc1)c1ccccc1,-9.9%,u,-4.7%,-75.3%,10µM*
O=C(NN=Cc1ccccc1Cl)c1ccccc1,x,0.5%,-1.2%,5.62µM*,u
O=C(COc1ccccc1C(=O)O)NC1CCCc2ccccc21 (configuration not stated),-3.0%,6.8%[7.66 µM],0.0%,9.5%,1.1%[7.66 µM]
CS(=O)(=O)N1CCc2cc(C(=O)OCC(=O)c3ccccc3)ccc21,0.8%,-8.7%,2.6%,10µM*,11.1%
CSc1nc(-c2ccc(Cl)cc2)nn1S(=O)(=O)c1ccc(Cl)cc1,-3.8%,-2.7%,17.3%,10µM*,35.2%
CC1(C)CC2CC(C)(CN2C(=O)c2cc(-c3ccc(F)cc3)on2)C1 (configuration not stated),22.8%,-0.5%,7.3%,-49.5%,u
Cc1cc(/C=C(\C#N)C(=O)Nc2ccccc2)c(C)n1-c1ccc(F)cc1,x,5.2%,0.5%,15.1%,11.0%
CCOc1cccc(-c2csc(C3COc4ccccc4O3)n2)c1 (configuration not stated),-0.5%,9.9%,-6.9%,5.01µM*,4.4%
O=C(Nc1ccc(Br)cc1)c1cnc[nH]1,7.6%,0.4%,6.3%,12.6µM*,11.6%
C/C(=N\Nc1cc(N2CCCCC2)nc(C)n1)c1ccc(Br)cc1,-29.3%,u,10.8%,-45.4%,10µM*
CCCCNC(=O)C1CCC(CNS(=O)(=O)c2cccc3nsnc23)CC1 (configuration not stated),5.5%,-8.7%,-3.4%,-16.7%,0.0%
CN(CC(=O)Nc1ccc(OC(F)(F)F)cc1)C(=O)Cc1ccc2c(c1)CCC2,-5.2%,1.4%,1.5%,-30.4%,5.62µM*
O=S(=O)(c1cccs1)N1CN(Cc2ccco2)c2nc3ccccc3nc21,2.6%,-16.0%,22.7%,29.4%,1.78µM*
COc1ccc(CCNC(=O)c2c(C)nn(-c3ccc(F)cc3)c2-n2cccc2)cc1OC,x,-20.8%,10.2%,-22.4%,u
CCC(C)(C)c1ccc(OCCCC[n+]2cccc(C)c2)c(C(C)(C)CC)c1,-4.3%,-3.5%,6.4%,-99.0%,10µM*
S=c1[nH]nc(-c2cccs2)n1C1CCCCC1,-10.1%,u,-2.0%,-5.8%,-23.0%
CN1CCN(CCCNC(=O)c2ccc(/C=C3\Sc4ccccc4N(Cc4ccc(F)cc4)C3=O)cc2)CC1,0.1%,3.6%,-4.6%,-10.4%,10µM*
COc1ccc(-c2nnc(SCC(=O)Nc3nc4ccccc4s3)n2C)cc1,0.0%,0.8%,-6.1%,-4.2%,-14.2%
O=S(=O)(c1ccccc1)N1CCN(C(c2ccccc2)c2ccc(OC(F)(F)F)cc2)CC1 (configuration not stated),10.3%,3.8%,0.5%,-17.9%,10µM*
S=C(NCCc1ccc(Cl)cc1)Nc1ccc(Cl)cc1Cl,-19.8%,u,-3.9%,-79.2%,10µM*
S=C(N/N=C/c1ccc(Cl)cc1)N1CCOCC1,-7.0%,-20.8%,0.8%,-49.6%,-0.5%
CC(=O)c1ccccc1Oc1cc(NN2CCCCC2)c([N+](=O)[O-])cc1[N+](=O)[O-],9.2%,0.0%,-5.4%,-37.8%,u
